Screens: PubChem, several laboratories
Cav3 T inh = blocks human Cav3.2 T-type calcium channel | Cav3.2-expressing cells, Fluo-4 calcium fluorescence FDSS; active compounds read low | B-score at 10 µM | 4% of 100,000 active | AID 449739;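 active means single-dose well whose peak fluorescence ratio is a statistical outlier from its plate by either plate-standardised score or position-corrected B-score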
Target sequence (O95180 whole entry, looked up): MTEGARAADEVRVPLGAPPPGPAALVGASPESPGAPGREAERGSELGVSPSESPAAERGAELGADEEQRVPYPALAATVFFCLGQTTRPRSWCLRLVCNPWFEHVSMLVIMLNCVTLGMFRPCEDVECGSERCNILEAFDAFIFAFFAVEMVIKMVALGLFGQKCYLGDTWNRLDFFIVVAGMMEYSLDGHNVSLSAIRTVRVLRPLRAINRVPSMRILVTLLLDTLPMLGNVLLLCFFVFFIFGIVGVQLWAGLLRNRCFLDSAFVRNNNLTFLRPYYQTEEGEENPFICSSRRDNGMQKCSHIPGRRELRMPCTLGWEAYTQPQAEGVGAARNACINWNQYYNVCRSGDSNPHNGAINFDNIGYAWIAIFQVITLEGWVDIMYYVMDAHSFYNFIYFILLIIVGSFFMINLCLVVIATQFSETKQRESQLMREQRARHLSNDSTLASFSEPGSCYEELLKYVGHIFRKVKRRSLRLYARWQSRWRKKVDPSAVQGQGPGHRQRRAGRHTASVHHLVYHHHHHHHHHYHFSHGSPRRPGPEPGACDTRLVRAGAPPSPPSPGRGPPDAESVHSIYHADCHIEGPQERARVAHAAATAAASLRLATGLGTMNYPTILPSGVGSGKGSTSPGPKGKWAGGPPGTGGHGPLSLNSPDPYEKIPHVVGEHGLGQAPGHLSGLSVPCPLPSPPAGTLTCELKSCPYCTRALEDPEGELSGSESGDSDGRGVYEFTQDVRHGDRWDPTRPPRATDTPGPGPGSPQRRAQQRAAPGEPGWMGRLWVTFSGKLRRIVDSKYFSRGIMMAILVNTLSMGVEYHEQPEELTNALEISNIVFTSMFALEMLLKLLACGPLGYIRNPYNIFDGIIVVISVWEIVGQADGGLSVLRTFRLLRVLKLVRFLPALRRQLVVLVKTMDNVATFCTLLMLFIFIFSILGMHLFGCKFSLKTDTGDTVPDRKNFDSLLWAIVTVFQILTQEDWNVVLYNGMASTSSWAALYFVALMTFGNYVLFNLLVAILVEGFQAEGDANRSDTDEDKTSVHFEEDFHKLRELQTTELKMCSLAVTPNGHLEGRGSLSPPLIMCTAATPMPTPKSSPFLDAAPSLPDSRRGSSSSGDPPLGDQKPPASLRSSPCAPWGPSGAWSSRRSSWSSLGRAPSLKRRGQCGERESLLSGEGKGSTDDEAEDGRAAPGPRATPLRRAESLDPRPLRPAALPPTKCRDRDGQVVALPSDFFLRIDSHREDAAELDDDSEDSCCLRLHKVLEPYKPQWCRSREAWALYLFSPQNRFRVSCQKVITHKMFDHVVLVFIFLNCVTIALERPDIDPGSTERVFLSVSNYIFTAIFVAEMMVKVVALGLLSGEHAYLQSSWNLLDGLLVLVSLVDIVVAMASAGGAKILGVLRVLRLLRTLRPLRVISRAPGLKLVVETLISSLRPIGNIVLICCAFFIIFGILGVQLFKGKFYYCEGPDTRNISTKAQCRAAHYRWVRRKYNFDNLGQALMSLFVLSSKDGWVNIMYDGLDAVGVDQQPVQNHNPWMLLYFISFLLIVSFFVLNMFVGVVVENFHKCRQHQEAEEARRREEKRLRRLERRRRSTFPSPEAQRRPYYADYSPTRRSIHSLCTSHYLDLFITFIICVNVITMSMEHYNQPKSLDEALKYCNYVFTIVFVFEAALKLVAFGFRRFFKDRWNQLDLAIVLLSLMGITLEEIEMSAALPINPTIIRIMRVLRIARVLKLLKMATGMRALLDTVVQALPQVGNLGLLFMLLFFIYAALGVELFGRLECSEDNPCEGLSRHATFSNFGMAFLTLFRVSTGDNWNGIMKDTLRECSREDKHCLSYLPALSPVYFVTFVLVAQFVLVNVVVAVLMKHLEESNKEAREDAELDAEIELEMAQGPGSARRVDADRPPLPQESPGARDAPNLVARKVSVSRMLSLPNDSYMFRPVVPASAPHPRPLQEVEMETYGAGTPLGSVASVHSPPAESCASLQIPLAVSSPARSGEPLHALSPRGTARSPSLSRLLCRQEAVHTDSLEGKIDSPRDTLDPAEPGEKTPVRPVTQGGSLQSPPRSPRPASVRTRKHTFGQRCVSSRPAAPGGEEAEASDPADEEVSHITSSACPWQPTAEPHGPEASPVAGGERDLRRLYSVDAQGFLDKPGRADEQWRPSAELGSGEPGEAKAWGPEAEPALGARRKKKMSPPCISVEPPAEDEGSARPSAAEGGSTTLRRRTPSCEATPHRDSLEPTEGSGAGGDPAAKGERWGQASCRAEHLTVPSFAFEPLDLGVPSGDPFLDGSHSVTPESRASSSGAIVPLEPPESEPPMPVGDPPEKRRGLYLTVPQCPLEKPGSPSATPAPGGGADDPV
CYP2C19 activ = cytochrome P450 2C19 (human) activation | activation factor at 5 µM | recombinant CYP2C19, luciferin-H EGE luminescence; active compounds read high; 0 = fully inhibited enzyme, 1 = untreated enzyme | AID 1025 | 96,000 tested, under 10 active | P33261;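 active means activation factor of at least 2 at 5 µM in the primary screen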
CYP2C9 activ = increases human cytochrome P450 2C9 activity. 1.4% of 96,000 active. activation factor at 5 µM. recombinant CYP2C9, luciferin-H conversion, luminescence; active compounds read high; factor 1 = untreated enzyme, 0 = blocked. AID 1024;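 active means activation factor of 2 or more for CYP2C9 at a 5 µM dose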
CYP2C9 inh = blocks human cytochrome P450 2C9; inhibition, % at 5 µM; P11712; CYP2C9 Supersomes, luciferin-H conversion, luminescence; 20% of 96,000 active;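 active means blocking of liver enzyme CYP2C9 beyond about 50% at 5 µM, limit read from the data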
CYP2C19 inh = inhibitors of human CYP2C19; inhibition, % at 5 µM; 21% of 96,000 active; P33261; AID 778; CYP2C19 Supersomes, luciferin-H EGE luminescence, 30 min;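 active means CYP2C19 inhibition above a set limit at 5 µM in the primary screen, cut at about 50% in these data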
Hits are given with their value; n = inactive; x = no result given. Most compounds without a hit are left out; they make up all but 27% or so of the library.

SMILES	Cav3 T inh	CYP2C19 activ	CYP2C9 activ	CYP2C9 inh	CYP2C19 inh
O=C(NC1CCCCC1)N1CCC(n2cnc3ccccc32)CC1	n	n	n	n	n
CCCCC(=O)O	n	x	x	x	x
Cc1ccc(NC(=O)C2(c3ccccc3)CCCC2)nc1	n	x	x	x	x
CSc1ccc(CNc2cccc3ccccc23)cc1	n	n	n	n	98
COc1ccc(S(=O)(=O)NCCSCc2ccccc2C)cc1Br	-4.9	n	2	n	81
Cn1c(=O)c2c(n(C)c1=O)=NC1(CCCCC1)N=2	n	n	n	n	n
Cc1cccc(C)c1N(CC(=O)NN=C1CCCCCC1)S(C)(=O)=O	n	n	n	n	n
CC1(C)Cc2c(C#N)c(N3CCN(C(=O)c4ccccc4Cl)CC3)nc(-c3ccco3)c2CS1	n	n	n	70	n
Cc1cnc(C(=O)Nc2cccc3ncccc23)cn1	n	n	n	n	n
CCCCn1c(=O)n(Cc2cccc(F)c2)c(=O)c2c1ncn2Cc1ccco1	n	n	n	n	n
Nn1c(SCC(=O)Nc2ccc(F)c(F)c2)nnc1C1CCCCC1	n	n	n	n	n
CC(=O)N1C2CCCCC2S[C@H]2CCCCC21 (stereo partly specified)	n	n	n	n	n
COc1ccc(-c2nnc(SCC(=O)NCc3cccs3)n2C)cc1	n	x	x	x	x
CCC(C)NC(=O)c1ccc(CS(=O)(=O)c2ccc(OC)cc2)o1 (stereo unspecified)	n	n	n	n	n
COc1c(Cl)cc(-c2noc(C)c2C(=O)NCCc2ccc(C)cc2)cc1Cl	n	n	n	n	n
O=C(NC1CCCC1)C(c1ccccc1F)N(C(=O)c1ccco1)C1CCCC1 (stereo unspecified)	n	n	n	51	n
CC(=O)N1CCc2ccc(C(=O)CN3CCN(c4cccc(C)c4C)CC3)cc21	n	n	n	n	n
CCCCn1c(N)c(N(CCOC)C(=O)CSc2nc3ccc(C)cc3[nH]2)c(=O)[nH]c1=O	n	n	n	n	n
O=C(NNC(=S)Nc1ccccc1)c1ccncc1	x	n	n	69	70
Cc1cccc(NS(=O)(=O)c2cccs2)n1	n	n	n	n	n
Cn1c2c(c(=O)n(C)c1=O)CN(CC1CCCO1)CN2 (stereo unspecified)	n	n	n	n	n
CCO[C@H]1OC(C(N)=O)=C[C@@H](C2CCCCC2)[C@@H]1CCCO	n	x	x	x	x
CC(C)c1nnc(NC(=O)CCC(=O)NC2CCCCCCC2)s1	n	n	n	n	n
CCOC(=O)C1/C(=N\O)CC(C)(O)C(C(=O)OCC)C1c1ccc(OC)c(OC)c1 (stereo unspecified)	n	n	n	n	n
CC(=O)Nc1cc(C(=O)N2CCN(C)CC2)ccc1Sc1ccc(C)cc1	n	n	n	n	n
SMILES	Cav3 T inh	CYP2C19 activ	CYP2C9 activ	CYP2C9 inh	CYP2C19 inh
CCCc1nnc(SCC(=O)N2CCCC(C)C2)n1CCCOC (stereo unspecified)	n	n	n	n	n
Cc1c(NS(=O)(=O)c2cccs2)c(=O)n(-c2ccccc2)n1C	n	n	n	n	55
CCOC(=O)C1CCN(C(c2cccs2)c2sc3nc(C)nn3c2O)CC1 (stereo unspecified)	n	n	n	n	65
CC1=C(N2CCCCC2)CCC1=O	n	x	x	x	x
COc1ccccc1NC(=O)N1CCn2c(nc3ccccc32)C1	n	n	n	n	n
COC(=O)c1nnn(-c2nonc2N)c1CSc1ccccn1	n	n	n	n	80.1
c1cncc(Nc2nc(-c3cccnc3)cs2)c1	n	n	n	56	72
CCCCCC(=O)Nc1ccc2oc(-c3cccnc3)nc2c1	n	n	n	n	n
Cc1cccc2cc(CN(Cc3ccco3)C(=O)NC3CCCCC3)c(=O)[nH]c12	n	n	n	74	70
CC(=O)CSc1nc2ccccc2s1	n	n	n	n	n
CCOc1ccccc1NC(=O)COn1nnc2ccccc21	n	n	2.2	n	91.6
Cc1ccc2[nH]c(=O)c(CN(CCc3ccccc3)C(=O)N3CCOCC3)cc2c1	x	n	n	n	n
Cc1ccc(C)c(N2CCN(C(c3ccncc3)c3nnnn3Cc3ccccc3)CC2)c1 (stereo unspecified)	n	n	n	93	97
CC(=O)c1ccc(NC(=O)C2(c3ccccc3)CCOCC2)cc1	n	n	n	50	n
Cc1ccc(-c2nc(CSCC(=O)NCc3cccnc3)c(C)o2)cc1	n	n	n	n	n
Cc1cc(C)cc(NC(=O)C2CCCN2C(=O)Oc2ccccc2)c1 (stereo unspecified)	n	n	n	67	66
C=CCNC(=S)NNC(=O)C(CCC(C)C)CC(C)(C)O (stereo unspecified)	n	n	n	n	n
COc1cc(-c2nc3cnccn3c2Nc2ccccc2)ccc1O	n	n	n	51	n
COc1ccc(-c2nn(C)c(=O)c3ccccc23)cc1NC(=O)Cn1nc(C)c2ccccc2c1=O	n	n	n	58	n
CCOC(=O)c1ccc(CNC(=O)c2n[nH]c(=O)c3ccccc23)o1	n	n	n	n	n
CC(C)Oc1ccc(C(=O)N2CCCc3ccccc32)cc1	n	n	n	n	96.9
COc1ccc(C(=O)NCCCc2nc3ccccc3n2Cc2ccccc2C)cc1OC	n	x	x	x	x
CCOc1ccccc1NS(=O)(=O)N(C)C	n	n	n	n	n
CCNc1nnc(-c2ccncc2)s1	n	n	n	n	71
CCOC(=O)C1=C(C)NC(C)=C(C(=O)OCC)C1c1ccc(OC)cc1	x	n	n	88	70
SMILES	Cav3 T inh	CYP2C19 activ	CYP2C9 activ	CYP2C9 inh	CYP2C19 inh
CCC(C)c1ccc(O)c(NC(=O)c2cncc(Br)c2)c1 (stereo unspecified)	n	n	n	50	n
Cc1nnc(SCc2ccc(C(=O)O)cc2)s1	n	n	n	n	n
CC(=O)OCc1c(C(F)(F)F)nn(C)c1SCc1ccc(Cl)cc1	n	n	n	62	99
O=C(OCC#CCSc1nnc(-c2cccc3ccccc23)o1)c1ccco1	x	n	2.1	n	n
CCOC(=O)c1c(NC(=O)C(C)NCc2ccco2)sc2c1CCC(C)C2 (stereo unspecified)	n	n	n	n	n
CC(=O)c1ccc(OCCCC(=O)NCC(c2ccco2)N(C)C)cc1 (stereo unspecified)	n	n	n	63	81
O=C(CCNc1n[nH]c(=O)[nH]c1=O)N1CCOCC1	n	n	n	n	n
COc1ccc(-c2[nH]ncc2Oc2ccccc2OC)c(O)c1	n	n	n	75	94
CC(C)Cc1nc(N2CCCCC2)c(C#N)c2c1CCC2	n	n	n	n	n
O=C(NCc1cccs1)C1CCN(c2ccc(S(=O)(=O)N3CCOCC3)cc2Cl)CC1	n	n	n	58	n
CC(C)CCNC(=O)c1cccc(Cl)c1	n	n	n	n	58.0
Cn1ccnc1SC(=O)N1c2ccccc2Sc2ccccc21	n	n	n	97.0	83.9
COc1ccc(-n2c(=O)c3ccccc3n(CC(=O)Nc3cc(C)on3)c2=O)cc1OC	x	n	n	n	n
Cc1ccc(C2CC(=O)c3cnc(N4CCN(c5ccccc5)CC4)nc3C2)cc1 (stereo unspecified)	n	n	n	54.5	n
O=C(c1cc(-c2cccs2)on1)N1CCCc2ccccc21	n	n	n	n	93.4
Cn1c(SCc2cccnc2)nnc1-c1c[nH]c2ccccc12	n	n	n	n	83
